Measured values as given in PubChem BioAssay (NCATS).
Records with an inconclusive call do not appear. Where a call stands in place of a potency, no number is given. The source made the active and inactive calls. Unless noted, calls follow the shape of the dose curve; as a rule, active = well fitted inhibition curve with a large enough effect; inconclusive = small, poorly fitted or top-dose-only effect; inactive = flat fitted curve, though single readings scatter.

Target: DNA dC->dU-editing enzyme APOBEC-3G (Homo sapiens) (UniProt Q9HC16)
Assay: qHTS for inhibitors of Vif-A3G interactions: Validation (AID 588379)
Conditions: Vif-A3G protein interaction assay; series mostly up to 46.1 µM
Method in brief: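 HeLa cells stably expressing Vif and A3G-eYFP, 700 cells/well, incubated overnight at 37 deg C, then exposed to compound overnight at 37 deg C. Inhibition of Vif-mediated degradation read as increased yellow fluorescence (Ex 488/Em 500-530) by laser-scanning cytometry.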

Chain of DNA dC->dU-editing enzyme APOBEC-3G (Homo sapiens) (Q9HC16 whole entry, looked up): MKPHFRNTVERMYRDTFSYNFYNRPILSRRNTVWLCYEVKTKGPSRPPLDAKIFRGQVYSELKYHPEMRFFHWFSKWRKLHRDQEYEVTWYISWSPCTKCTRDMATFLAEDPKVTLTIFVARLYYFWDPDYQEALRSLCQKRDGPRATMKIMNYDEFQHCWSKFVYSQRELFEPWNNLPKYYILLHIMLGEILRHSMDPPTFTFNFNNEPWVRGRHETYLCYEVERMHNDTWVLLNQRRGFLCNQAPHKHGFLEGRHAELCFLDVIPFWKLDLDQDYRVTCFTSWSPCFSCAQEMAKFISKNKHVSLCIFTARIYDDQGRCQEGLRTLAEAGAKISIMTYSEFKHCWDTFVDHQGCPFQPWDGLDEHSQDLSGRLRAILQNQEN

SMILES	outcome
C1COC(NC(C2CC2)C2CC2)=N1	inactive
CC(C)C[C@H](NC(=O)[C@@H](O)[C@H](N)Cc1ccccc1)C(=O)O	inactive
N=c1nc(N2CCCCC2)cc(N)n1O	inactive
CCN(c1ccccc1)c1cc(NC)[n+](C)c(C)n1	inactive
CC(C)(Sc1ccc(CCN(CCCCC2CCCCC2)C(=O)NC2CCCCC2)cc1)C(=O)O	inactive
Clc1cccc(Cl)c1NC1=NCCN1	inactive
NC(N)=NC(=O)c1nc(Cl)c(N)nc1N	inactive
Nc1nc2ccc(OC(F)(F)F)cc2s1	inactive
Cc1[nH]c(=O)c(C#N)cc1-c1ccncc1	inactive
Cc1ccc2c(c1)C(=O)[C@@]1(O)CCN(c3ccccc3)C1=N2	inactive
NC(=O)c1ccc(-c2nc(-c3ccc4c(c3)OCO4)c(-c3ccccn3)[nH]2)cc1	inactive
CCOC(=O)C1=C[C@@]2(CC)CCCN3CCc4c(n1c1ccccc41)[C@H]32	inactive
CCOC(=O)N1CCC(=C2c3ccc(Cl)cc3CCc3cccnc32)CC1	inactive
O=C1CCc2cc(OCCCCc3nnnn3C3CCCCC3)ccc2N1	inactive
Cc1cc2c(C(C)C)c(O)c(O)c(C=O)c2c(O)c1-c1c(C)cc2c(C(C)C)c(O)c(O)c(C=O)c2c1O	inactive

Target: Estrogen receptor (Homo sapiens) (UniProt P03372)
Assay: qHTS assay for small molecule antagonists of estrogen receptor alpha signaling (AID 588513; active = well fitted curve in the direction sought with a large enough effect in the signal ratio, with a control signal flat, not every such curve was filed as active; the % refers to the signal ratio; also: potency is read from the fitted curve at half-maximal effect)
Conditions: ER-alpha-UAS-bla HEK293, beta-lactamase ratio, antagonist mode; series mostly up to 76.9 µM
Method in brief: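 Cells were plated at 5000/well and incubated 4 h at 37 C. Compounds were added as 1:2 dilution series, duplicates. 17-beta-estradiol (0.5nM final) was added for 18 h before CCF4 detection.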

Chain of Estrogen receptor (Homo sapiens) (P03372 whole entry, looked up): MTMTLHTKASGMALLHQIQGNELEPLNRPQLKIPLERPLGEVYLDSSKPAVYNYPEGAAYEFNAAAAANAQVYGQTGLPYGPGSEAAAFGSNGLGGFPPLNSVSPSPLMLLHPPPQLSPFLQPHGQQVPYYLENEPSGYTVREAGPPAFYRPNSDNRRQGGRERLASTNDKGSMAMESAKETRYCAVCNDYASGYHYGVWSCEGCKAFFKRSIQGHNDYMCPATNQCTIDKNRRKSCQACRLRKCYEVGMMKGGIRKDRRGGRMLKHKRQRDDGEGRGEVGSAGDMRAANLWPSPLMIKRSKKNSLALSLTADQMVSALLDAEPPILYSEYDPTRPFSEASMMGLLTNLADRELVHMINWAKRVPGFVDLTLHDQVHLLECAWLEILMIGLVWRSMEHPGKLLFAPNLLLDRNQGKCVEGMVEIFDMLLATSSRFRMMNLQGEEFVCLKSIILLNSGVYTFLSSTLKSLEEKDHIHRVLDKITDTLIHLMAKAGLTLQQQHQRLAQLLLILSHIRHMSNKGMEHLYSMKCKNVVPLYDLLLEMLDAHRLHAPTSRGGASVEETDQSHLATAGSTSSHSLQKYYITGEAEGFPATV

SMILES	Potency
Cn1cnc([N+](=O)[O-])c1Sc1ncnc2nc[nH]c12	inactive
NS(=O)(=O)c1cc2c(cc1Cl)NC=NS2(=O)=O	inactive
CC(C)(Sc1ccc(CCN(CCCCC2CCCCC2)C(=O)NC2CCCCC2)cc1)C(=O)O	15.8 µM [inhibitor] (active)
NC(=O)c1cnccn1	inactive
CCCC(CCC)C(=O)O	inactive
CC(=O)Oc1ccccc1C(=O)O	inactive
Cc1ccccc1C(OCCN(C)C)c1ccccc1 (stereo unspecified)	inactive
O=c1[nH]cnc2[nH]ncc12	inactive

Target: Estrogen receptor (Homo sapiens) (UniProt P03372)
Assay: qHTS assay for small molecule agonists of estrogen receptor alpha signaling (AID 588514; calls by dose curve; also: nearly all actives have a fitted effect of over 70% in size)
Conditions: ER-alpha-UAS-bla HEK293, beta-lactamase ratio, 18 h, percent of full estradiol response, vehicle zero; series mostly up to 76.8 µM
Method in brief: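 Reporter-gene assay. […] controls beta-lactamase in HEK 293 GripTite cells; after 18 hrs with compound, CCF4 substrate is added for 2 hrs and fluorescence is read.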

SMILES	outcome
Cn1cnc([N+](=O)[O-])c1Sc1ncnc2nc[nH]c12	inactive
NS(=O)(=O)c1cc2c(cc1Cl)NC=NS2(=O)=O	inactive
NC(N)=NC(=O)c1nc(Cl)c(N)nc1N	inactive
O=NN(CCCl)C(=O)NCCCl	inactive
NC(=O)c1cnccn1	inactive
CCCC(CCC)C(=O)O	inactive
CC(=O)Oc1ccccc1C(=O)O	inactive
O=c1[nH]cnc2[nH]ncc12	inactive
